Assay results reported in PubChem BioAssay (NCI).
Compounds without any hit were thinned out: in the full panel of roughly 79,000, 15% have a hit. Rule as the data show it: active = growth inhibition above about 70%; inactive = the rest.

Legend:
[1] = NCI Yeast Anticancer Drug Screen. Data for the rad50 strain (AID 155);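 also: 0% = growth of vehicle-only cultures of the same strain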; settings: S. cerevisiae rad50 strain growth inhibition; at 50.0 µM; stronger effect = higher value
Procedure, shortened: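 Genetically altered yeast (DNA repair pathway); compound treatment; growth inhibition vs vehicle ctrl.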

[2] = NCI Yeast Anticancer Drug Screen. Data for the mec2-1 strain (AID 157); settings: S. cerevisiae mec2-1 strain, at 50.0 µM, stronger effect = higher value
Procedure, shortened: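 Cells of the genetically defined mec2-1 yeast strain are incubated with test compound. Inhibition of growth is calculated against vehicle-treated controls.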

[3] = NCI Yeast Anticancer Drug Screen. Data for the sgs1 mgt1 strain (AID 161);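 also: 0% = growth of cultures given vehicle only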; settings: S. cerevisiae sgs1 mgt1 strain, at 50.0 µM, stronger effect = higher value
Procedure, shortened: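 Test agents were incubated with a DNA-repair-mutant yeast strain. Growth was then read and compared against vehicle-treated controls.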

[4] = NCI Yeast Anticancer Drug Screen. Data for the cln2 rad14 strain (AID 165);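 also: 0% = growth equal to vehicle treated cultures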; settings: S. cerevisiae cln2 rad14 strain, at 50.0 µM, stronger effect = higher value
Procedure, shortened: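 The screen exposed genetically defined yeast (cln2 rad14) to test compounds and scored growth inhibition relative to vehicle-treated controls.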

[5] = NCI Yeast Anticancer Drug Screen. Data for the bub3 strain (AID 167); settings: S. cerevisiae bub3 mutant strain, at 50.0 µM, stronger effect = higher value
Procedure, shortened: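 Yeast carrying a defined mutation is treated with each compound, and growth is compared with that of vehicle-exposed cells to give inhibition.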

[6] = NCI Yeast Anticancer Drug Screen. Data for the mlh1 rad18 strain (AID 175); settings: S. cerevisiae mlh1 rad18 strain growth inhibition; at 50.0 µM; stronger effect = higher value
Procedure, shortened: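 Compound-treated yeast growth, normalised to vehicle controls. Strain bears defined DNA repair mutations.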

Measured: growth inhibition

CCc1c(C#N)c(=O)[nH]c(=O)n1CCN1CCN(C(=O)NCCCCCCNC(=O)N2CCN(CCn3c(CC)c(C#N)c(=O)[nH]c3=O)CC2)CC1
inactive: [1] 4.6% | [2] 2.55% | [3] -14.4% | [4] -23.6% | [5] 2.7% | [6] -26.1%

Cc1cccc(C)c1OC(=O)Nc1ccccc1
inactive: [1] 3.75% | [2] -18.6% | [3] 4.3% | [4] -46.5% | [5] 9.7% | [6] -8.95%

COc1ccccc1/C=C/C(=O)c1sc(-c2cccnc2)nc1C
inactive: [1] 38.5% | [2] 17.5% | [3] 5.3% | [4] 17.9% | [5] 23.9% | [6] 33.5%

CCCCOC(=O)NC
inactive: [1] 44.6% | [2] -6.7% | [3] 12.8% | [4] -15.9% | [5] 7.85% | [6] 22.2%

C[n+]1cc(-c2ccccc2)cc(-c2ccccc2)c1
inactive: [1] 0.85% | [2] -3.35% | [3] -1.55% | [4] -29.8% | [5] -3.45% | [6] 6.85%

Cc1ccc(-c2oc3ccccc3c(=O)c2O)cc1
inactive: [1] 22.9% | [2] -9.9% | [3] 2.1% | [4] -5.3% | [5] 5.45% | [6] 7.65%

O=C(O)CCN1CCCS(=O)(=O)C1=O
inactive: [1] 11.8% | [2] 8% | [3] -0.35% | [4] 9% | [5] -0.85% | [6] -5.3%

O=C1c2c(ccc3c2CCCC3)CC12Cc1ccccc1C2
inactive: [1] 8.9% | [2] -4.45% | [3] 9.25% | [4] -2.75% | [5] 4.8% | [6] 4.7%

CC(=O)OCc1ccc(C)c(COC(C)=O)c1
inactive: [1] 3.45% | [2] -20.6% | [3] -9.4% | [4] 3.8% | [5] 1.1% | [6] -9.4%

[NH-]c1ncnc2c1N=C[N+]2=CC=CCO
inactive: [1] -1.6% | [2] -17% | [3] -19.7% | [4] -7.6% | [5] -28.4% | [6] -10.7%

O=C1OC(/C=C/c2ccccc2)C(=O)C1=O (stereo not given)
inactive: [1] -4% | [2] -4.55% | [3] -3.9% | [4] 25.4% | [5] -9.75% | [6] -9.95%

CC(=O)/C(C)=C\C=C(\C)C(C)=O
inactive: [1] -7.2% | [2] -11.5% | [3] -16.2% | [4] -84.5% | [5] -0.45% | [6] -4.7%

N#Cc1ccc(NN=NCCCCCl)cc1
inactive: [1] 8.85% | [2] -8.3% | [3] 14.8% | [4] 3.05% | [5] -6.7% | [6] 2.6%

CC(C)N(Cc1ccccc1)C(=O)Nc1ccc(Cc2ccc(NC(=O)N(Cc3ccccc3)C(C)C)cc2)cc1
inactive: [1] -0.7% | [2] -12.3% | [3] 0.35% | [4] 18.4% | [5] -10.1% | [6] -8.3%

O=C(O)C1CCCN1Cc1cc2ccccc2c2ccccc12 (stereo not given)
inactive: [1] 11.2% | [2] -11.1% | [3] -25.9% | [4] 8.6% | [5] -3.3% | [6] 26.5%

CC1=NN(C(=O)CC(=O)Nc2ccccc2C)C(=O)C1N=Nc1ccc(S(=O)(=O)c2ccc(N=NC3C(=O)N(C(=O)CC(=O)Nc4ccccc4C)N=C3C)cc2)cc1 (stereo not given)
inactive: [1] 41.6% | [2] 14.5% | [3] -2.25% | [4] 2.45% | [5] -8.75% | [6] 1.35%

N#C/C(=C\c1ccc2c(c1)OCO2)C(=O)N/N=C/c1ccc2c(c1)OCO2
inactive: [1] 4.6% | [2] 17.3% | [3] 5.4% | [4] -13.7% | [5] -0.1% | [6] 2.95%

COc1ccc2c(c1)CC1(CC2)CCN(CCCN(C)C)CC1
inactive: [1] -32.3% | [2] -7.85% | [3] -22.2% | [4] 10.6% | [5] -9.7% | [6] -42.3%

CC(=O)NNC(=S)/N=C/c1c(C)[nH]n(-c2ccccc2)c1=O
inactive: [1] 4.6% | [2] -7.95% | [3] -22.1% | [4] 2.65% | [5] -6.85% | [6] 17.6%

C=CCN1C(C)(C)NC(=S)C1(C)C
inactive: [1] -20.8% | [2] -4.9% | [3] -1.7% | [4] -5% | [5] -6% | [6] -2.35%

C=C(NC(C)=O)C(=O)CCC(N)=O
inactive: [1] -0.75% | [2] -0.7% | [3] -7.5% | [4] 1.75% | [5] 4.75% | [6] -53.7%

CC1C2(C)OC(=N)C(C#N)(C(c3ccccc3)O2)C1(C#N)C#N (stereo not given)
inactive: [1] 8.7% | [2] -5.15% | [3] -13.4% | [4] 6.25% | [5] -3.2% | [6] -23.6%

CCCC1SC(=S)N(c2ccc(Cl)cc2)C1=O (stereo not given)
inactive: [1] 17.9% | [2] 22.1% | [3] 26.5% | [4] 9.2% | [5] -1.55% | [6] 9.9%

CCN(CC)c1nc2c(c(=O)n(C)c(=O)n2C)n1CCCNCC(O)c1ccc(O)c(O)c1 (stereo not given)
inactive: [1] -15.7% | [2] -16.4% | [3] -30.9% | [4] -47.1% | [5] -1.85% | [6] -31.5%

CCN(CC)CCCC(C)NCc1ccnc2cc(Cl)ccc12 (stereo not given)
inactive: [1] -3.35% | [2] -8.05% | [3] 5.95% | [4] -21.4% | [5] 1.65% | [6] 25.4%

N=c1c2ccccc2c2ccccc2n1O
inactive: [1] 2.15% | [2] -5.05% | [3] -19.1% | [4] -11.4% | [5] -5.75% | [6] -19.4%

O=[N+]([O-])c1ccc(N=Nc2c(O)[nH]c3ccc(Br)cc23)c([N+](=O)[O-])c1
inactive: [1] 9.75% | [2] -21.2% | [3] 2.15% | [4] -23.1% | [5] -20.6% | [6] 5.5%

CC/C=C\C/C=C\C/C=C\CCCCCCCC(=O)OC(COC(=O)CCCCCCCCCCCCCCCCC)COC1OC(CO)C(O)C(O)C1O (stereo not given)
inactive: [1] 38.4% | [2] 8.55% | [3] 31.8% | [4] -3.4% | [5] 32.2% | [6] 33.4%

Cc1cc(C)c(/C=N/NC(=O)NN)c(C)c1
inactive: [1] -16.7% | [2] -7.15% | [3] -12.2% | [4] -2.1% | [5] 2.8% | [6] -4.6%

COc1cc(NC(C)CCCNC(C)C)c2nccc(C)c2c1 (stereo not given)
inactive: [1] 17.4% | [2] 16.3% | [3] 20.9% | [4] 3.25% | [5] 11.6% | [6] 27.9%

CCCC1(CC)COC(c2ccc(C)cc2)OC1 (stereo not given)
inactive: [1] 13.8% | [2] 0.9% | [3] -7.6% | [4] 5.85% | [5] 11.8% | [6] 3.35%

CCN(CC)Cc1cc(Nc2ncnc3sc(C)c(C)c23)ccc1O
inactive: [1] 9.05% | [2] 9.95% | [3] 1.3% | [4] -13.2% | [5] -10.3% | [6] -15.7%

CC(=O)OCC1OC(OC(C)=O)C(NC(=O)CN(Cc2ccccc2)S(C)(=O)=O)C(OC(C)=O)C1OC(C)=O (stereo not given)
inactive: [1] -8.6% | [2] 13.9% | [3] -16.1% | [4] -1.65% | [5] 0.35% | [6] -4.05%

CCOC(=O)Nc1nc(-c2ccccc2)c(C)s1
inactive: [1] -23.2% | [2] -20.8% | [3] -16.8% | [4] -7.1% | [5] -44.9% | [6] -2.15%

C[N+]1(C)C/C(=C\c2ccncc2)C(=O)/C(=C/c2ccncc2)C1
inactive: [1] 0.3% | [2] -2.45% | [3] 14.3% | [4] 5.3% | [5] 1.1% | [6] -10.2%

O=C(c1ccccc1)N1OCCCc2ccccc21
inactive: [1] 17.5% | [2] 7.9% | [3] 19.2% | [4] 2.7% | [5] 13.3% | [6] 20.4%

Nc1ncnc2nc[nH]c12
inactive: [1] -8.7% | [2] -6.7% | [3] 13.9% | [4] -24.7% | [5] -12.1% | [6] -5.7%

C[n+]1c(/C=C/c2ccc3c(c2)OCO3)ccc2ccccc21
inactive: [1] 1.55% | [2] -0.2% | [3] 22% | [4] 6% | [5] 14.1% | [6] 14.2%

COc1ccc(CC(=O)NCCc2ccc(OC)c(OC)c2)cc1Br
inactive: [1] 12.2% | [2] -4.85% | [3] -3.8% | [4] 8.35% | [5] 8.8% | [6] 2.6%

COc1nc2c(nc(N)n2C2OC(CO)C(O)C(O)C2O)c(=O)[nH]1 (stereo not given)
inactive: [1] -26.4% | [2] -8% | [3] -1.5% | [4] 3.45% | [5] 0.95% | [6] 20.9%
